# According to PubChem BioAssay (NCATS):
# Results filed as inconclusive are left out. Entries that show only a call come without a potency. Calls of active or inactive are those of the source. Unless noted, calls follow the shape of the full dose curve.
# Key:
# [1] = Primary qHTS for Huh7 cytotoxicity: counterscreen for inhibitors of MERS-S pseudotyped particle cell entry (AID 1479147); conditions: outcome: dose series up to 57.1 µM unless noted
# [2] = Primary qHTS for Vero E6 cytotoxicity: counterscreen for inhibitors of SARS-S pseudo-typed particle cell entry (AID 1479150); conditions: outcome: dose series up to 57.1 µM unless noted
# [3] = Cytotoxicity counterscreen for inhibitors of SARS-CoV-2 cell entry (AID 1645845); conditions: outcome: dose series up to 57.1 µM unless noted; also: nearly all actives have a fitted effect of over 50% in size; also: potency is read from the fitted curve at half-maximal effect
# Summary of the method: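 48 h compound treatment (after 1 h preincubation), HEK293-ACE2 cells, 37 C/5% CO2; ATP luminescence endpoint; normalized to cell wells and media blanks.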
# [4] = Primary qHTS to identify inhibitors of SARS-CoV-2 cell entry (AID 1645846); conditions: SARS-CoV-2 pseudovirus cell entry assay, luminescence; activity change, negative = inhibition: at 57.1 µM (top of the series) unless noted; also: nearly all actives have a fitted effect of over 45% in size; also: potency is read from the fitted curve at half-maximal effect
# Summary of the method: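 Luminescence readout (Bright-Glo luciferase) 48 h after pseudoparticle addition. HEK293-ACE2 cells, 1500/well; compound pre-incubation 1 h; Normalized to spike PP and bald PP.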
# [5] = qHTS Assay for Identifying Gametocytocidal Compounds (AID 743244; active = well fitted curve in the direction sought with a large enough effect; an effect the other way counts as inactive or inconclusive; also: potency is read from the fitted curve at half-maximal effect); conditions: P. falciparum 3D7 stage III-V gametocytes, alamarBlue, 72 h
# Summary of the method: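 Stage III–V gametocytes of P. falciparum 3D7 were seeded at 20,000 cells/well onto pre-dispensed compounds. After 72 h, 37 °C, 5% CO2, alamarBlue was added for another 24 h.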
# [6] = Confirmatory qHTS for activators (rescue) of SARS-CoV-2 Cytopathic Effect (CPE) (AID 1508606); also: nearly all actives have a fitted effect of over 70% in size; also: potency is read from the fitted curve at half-maximal effect
# [7] = biological target: Glutathione peroxidase 1 (Homo sapiens) (UniProt P07203); assay: Primary qHTS Assay for Inhibitors of Recombinant Selenoprotein Glutathione Peroxidase 1 (GPX1) (AID 1845191; active = well fitted curve in the direction sought with a large enough effect; an effect the other way counts as inactive or inconclusive; also: nearly all actives have a fitted effect of over 65% in size)
# Summary of the method: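 10 nM GPX1 + cpd, 30 min RT; start w/ 1 mM GSH, 0.5 mM cumene hydroperoxide, 0.5 mM NADPH, 100 nM GR, 0.01% BSA; buffer 50 mM Tris-HCl pH 7.5, 2 mM EDTA, 150 mM NaCl; Fl 340/450, 0 & 15 min.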
# [8] = Confirmatory qHTS for VERO E6 Cytotoxicity Assay: Counterscreen for SARS-CoV-2 CPE Assay (AID 1508605); also: nearly all actives have a fitted effect of over 60% in size; also: potency is read from the fitted curve at half-maximal effect
# Glutathione peroxidase 1 (Homo sapiens), sequence (P07203 whole entry, looked up): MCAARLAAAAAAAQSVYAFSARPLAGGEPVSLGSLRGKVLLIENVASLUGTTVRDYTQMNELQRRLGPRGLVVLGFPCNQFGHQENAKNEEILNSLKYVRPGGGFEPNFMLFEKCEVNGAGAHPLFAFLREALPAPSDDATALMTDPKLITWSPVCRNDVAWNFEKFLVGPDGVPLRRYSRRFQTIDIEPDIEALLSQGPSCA
smiles,measurement,setting,value
CNS(=O)(=O)CC1CCC(N(C)c2ncnc3[nH]ccc23)CC1 (centres undefined),Potency,[1],inactive
same,Potency,[2],inactive
same,Potency,[3],inactive
same,Potency,[4],inactive
CC[C@@H](C)[C@H]1O[C@]2(CC[C@@H]1C)C[C@@H]1C[C@@H](C/C=C(\C)[C@@H](O[C@H]3C[C@H](OC)[C@@H](O[C@H]4C[C@H](OC)[C@@H](O)[C@H](C)O4)[C@H](C)O3)[C@@H](C)/C=C/C=C3\CO[C@@H]4[C@H](O)C(C)=C[C@@H](C(=O)O1)[C@]34O)O2,Potency,[1],inactive
same,Potency,[2],inactive
same,Potency,[3],inactive
CC[C@@H]1/C=C(\C)C[C@H](C)C[C@H](OC)[C@H]2O[C@@](O)(C(=O)C(=O)N3CCCC[C@H]3C(=O)O[C@H](/C(C)=C/[C@@H]3CC[C@H](Cl)[C@H](OC)C3)[C@H](C)[C@@H](O)CC1=O)[C@H](C)C[C@@H]2OC,Potency,[1],inactive
same,Potency,[2],inactive
same,Potency,[3],inactive
CO[C@H]1/C=C\O[C@@]2(C)Oc3c(C)c(O)c4c(O)c(c5c(c4c3C2=O)=NC2(CCN(CC(C)C)CC2)N=5)NC(=O)/C(C)=C\C=C/[C@H](C)[C@H](O)[C@@H](C)[C@@H](O)[C@@H](C)[C@H](OC(C)=O)[C@@H]1C,Potency,[1],inactive
same,Potency,[2],inactive
same,Potency,[3],inactive
same,"activity change, negative = inhibition",[4],-26.3%
Cc1cc(-n2c(=O)[nH]c(=O)n(C)c2=O)ccc1Oc1ccc(SC(F)(F)F)cc1,Potency,[1],inactive
same,Potency,[2],inactive
same,Potency,[3],inactive
CC[C@@H](C(=O)[C@@H](C)[C@@H](O)[C@H](C)CCc1ccc(C)c(O)c1C(=O)O)[C@H]1O[C@](CC)([C@H]2CC[C@](O)(CC)[C@H](C)O2)C[C@@H]1C,Potency,[1],inactive
same,Potency,[2],inactive
same,Potency,[3],8.91 µM (active)
same,Potency,[4],5.01 µM (active)
OC[C@H]1NC[C@H](O)[C@@H](O)[C@@H]1O,Potency,[1],inactive
same,Potency,[2],inactive
same,Potency,[3],inactive
CCCCC(=O)OCC(=O)[C@]1(O)Cc2c(O)c3c(c(O)c2[C@@H](O[C@H]2C[C@H](NC(=O)C(F)(F)F)[C@H](O)[C@H](C)O2)C1)C(=O)c1c(OC)cccc1C3=O,Potency,[5],7.08 µM (active)
CC[C@@H](C(=O)O)[C@@H]1O[C@@H]([C@@H](C)[C@H](O)[C@H](C)C(=O)[C@H](CC)[C@H]2O[C@]3(C=C[C@@H](O)[C@]4(CC[C@@](C)([C@H]5CC[C@](O)(CC)[C@H](C)O5)O4)O3)[C@H](C)C[C@@H]2C)[C@@H](C)C[C@@H]1C,Potency,[5],0.316 µM (active)
COc1ccc2c(c1)N(C[C@H](C)CN(C)C)c1ccccc1S2,Potency,[6],10 µM (active)
CC1CCCC(O)CCCCCc2cc(O)cc(O)c2C(=O)O1 (centres undefined),Potency,[7],inactive
CC(C)c1cccc2c(-c3ccccc3)cc(-c3ccc(-c4ccc(C(=O)O)cc4)[nH]3)nc12,Potency,[8],inactive
Cc1nc2ccc(Oc3ccc(F)cc3)cc2c(=O)n1C[C@H]1CCCN(C(C)C)C1,Potency,[8],inactive
CCC(C)C(=O)OC1C(C)C2(O)C(C=C(CO)CC3(O)C(=O)C(C)=CC32)C2C(C)(C)C12OC(=O)C(C)C (centres undefined),Potency,[8],inactive
same,Potency,[6],inactive
CCC(C)CNCC(=O)N1CCC2SC=CC2C1COc1cccc(C)c1 (centres undefined),Potency,[8],inactive
CN(C)c1nc(NC2CCC(NCCc3ccc(Br)cc3OC(F)(F)F)CC2)nc2ccccc12 (centres undefined),Potency,[8],3.98 µM (active)
same,Potency,[6],inactive
Cc1cnc(NC(=O)c2cc(S(=O)(=O)N(C)C)ccc2N2CCCC2)s1,Potency,[8],inactive
same,Potency,[6],2.82 µM (active)
CS(=O)(=O)NCC1CCC(Nc2nc3c(s2)CCSc2ccccc2-3)CC1 (centres undefined),Potency,[8],inactive
C=CC(C)(C)c1[nH]c2ccccc2c1C1=C(O)C(=O)C(c2c[nH]c3c(CC=C(C)C)cccc23)=C(O)C1=O,Potency,[8],3.98 µM (active)
same,Potency,[6],inactive
COC(=O)Nc1cc(Nc2cc(NC3CC3)c3ncc(C#N)n3n2)c(Cl)c(N2CCN(C)CC2)c1,Potency,[8],2.51 µM (active)
same,Potency,[6],inactive
O=C(/C=C/c1ccccc1)NC(NC(=S)Nc1cccc2cccnc12)C(Cl)(Cl)Cl (centres undefined),Potency,[8],inactive
CCC(C)C(=O)OC12C(OC(C)=O)C(C)C3(O)C(C=C(CO)CC4(O)C(=O)C(C)=CC43)C1C2(C)C (centres undefined),Potency,[8],inactive
COc1ccc(NC(=O)c2ccc(-c3ccc(-c4nnc(C)o4)cc3C)cc2)cc1N1CCN(C)CC1,Potency,[8],inactive
same,Potency,[6],6.31 µM (active)
COc1cc(-n2cnc3cc(-c4ccc(Cl)cc4)sc3c2=O)ccc1OCCN1CCCC1,Potency,[8],inactive
same,Potency,[6],3.55 µM (active)
COc1ccc(-c2csc(NC(=O)[C@H]3CCCCN3S(=O)(=O)c3ccc(C)cc3)n2)cc1,Potency,[8],inactive
